In the library only some 3.3% were active in any assay of this set; here they are far more common.
sPLA2-III inh – Inhibits HGIII-sPLA2 liposome hydrolysis, primary screen; Q9NZ20; inhibition, % at 12.2 µM; AID 743126; QFRET BODIPY PC-A2 liposome hydrolysis, fluorescence; hit rate 0.56% among 370,000;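 active = inhibition above mean plus 3 SD of compounds lying within the high and low control bounds, cut at about 19% in these data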
UBC9 SUMO inh – blocks human SUMOylation mediated by UBC9; hit rate 0.36% among 290,000; HTRF SUMOylation assay, SAE1/SAE2 + UBC9, in vitro; AID 2006; P63279; inhibition, % at 35 µM; in the data active = inhibition above about 50%, passing the limit was not always enough
GRIN3A LBD mod – modulates the human NR3A ligand-binding domain. AID 1259313. Tm shift relative to glycine control, % at 25 µM. hit rate 2.5% among 340,000. NR3A LBD differential scanning fluorimetry, Tm shift; 0% = protein alone, 100% = glycine-bound protein;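 active = melting temperature shift of at least 10% of the positive control shift, at one fixed dose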
UBC13 polyUb – human UBC13 polyubiquitination inhibition; P61088; UBC13 polyubiquitin chain formation, TR-FRET; inhibition, % at 20 µM; hit rate 0.47% among 330,000; AID 485273; in the data active = inhibition above about 45%, passing the limit was not always enough
Target sequence (P61088 whole entry, looked up): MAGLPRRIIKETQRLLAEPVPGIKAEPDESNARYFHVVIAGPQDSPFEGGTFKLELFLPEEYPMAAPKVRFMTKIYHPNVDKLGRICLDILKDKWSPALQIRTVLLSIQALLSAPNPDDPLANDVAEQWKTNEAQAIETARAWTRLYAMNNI
Casp3 UBC13 ctr – counter-screen for UBC13 inhibitors: human caspase-3 inhibition | shares compounds with UBC13 polyUb | Recombinant caspase-3, Caspase-Glo 3/7 luminescence, 60 min | inhibition, % at 20 µM | hit rate 4% among 1,400 | AID 488856;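 active = mean inhibition across replicates above about 26%, limit read from the data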
Target sequence (P42574 whole entry, looked up): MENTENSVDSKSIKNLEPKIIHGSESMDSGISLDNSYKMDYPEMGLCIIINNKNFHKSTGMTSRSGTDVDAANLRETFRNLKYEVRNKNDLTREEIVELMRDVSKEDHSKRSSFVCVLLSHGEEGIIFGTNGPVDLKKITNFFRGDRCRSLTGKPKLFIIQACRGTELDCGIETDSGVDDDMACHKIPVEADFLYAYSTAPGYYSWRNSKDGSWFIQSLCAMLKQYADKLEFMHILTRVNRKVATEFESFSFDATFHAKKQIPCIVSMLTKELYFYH
UBC13 confirm – confirmation of human UBC13 polyubiquitin inhibitors; shares compounds with UBC13 polyUb; UBC13 polyubiquitination, TR-FRET, biochemical; inhibition, % at 10 µM; hit rate 68% among 1,400; AID 488859; in the data active = inhibition above about 45%
Each line names hits and unclear results; the compound was inactive in the other large screens (follow-up assays come after a bar, where shown).

CCOc1ccccc1NC(=O)COc1cccnc1[N+](=O)[O-]	UBC13 polyUb 51.1 (no result: UBC9 SUMO inh) | Casp3 UBC13 ctr inactive | UBC13 confirm inactive
COc1ccc(OCC(=O)NNC(=O)c2ccccn2)cc1	UBC13 polyUb 69 | Casp3 UBC13 ctr inactive | UBC13 confirm 96
Cc1cccc(N=C2NC(=O)/C(=C/C=C/c3ccco3)S2)c1	none (no result: UBC13 polyUb)
CCc1nc2ccccc2c(C(=O)OCc2nc3ccccc3c(=O)[nH]2)c1C	UBC13 polyUb 62.0 (no result: UBC9 SUMO inh) | Casp3 UBC13 ctr inactive | UBC13 confirm 57.8
O=C(NC(=S)Nc1ccc(N2CCN(C(=O)c3ccccc3)CC2)cc1)c1cccs1	UBC13 polyUb 48.5 | Casp3 UBC13 ctr inactive | UBC13 confirm 55.7
CCC1(C)NC(=O)N(CC(=O)N2CCC(Cc3ccccc3)CC2)C1=O (stereo not given)	UBC13 polyUb 64 (no result: UBC9 SUMO inh) | Casp3 UBC13 ctr inactive | UBC13 confirm inactive
C#CCOCCOCCOCCNc1nc(N2CCN(C(=O)CCCCCCCCCCNC(=O)Cn3cc(CCCCCN)nn3)CC2)nc(N2CCN(C(=O)CCCCCCCCCCNC(=O)Cn3cc(C[C@@H](C)O)nn3)CC2)n1	GRIN3A LBD mod 30.3, UBC13 polyUb 114.1 (no result: sPLA2-III inh, UBC9 SUMO inh) | Casp3 UBC13 ctr inactive | UBC13 confirm 113.7
Cc1ccc(-c2csc(N3CCN(c4cc5c(cc4Cl)nc(C)n5CCN4CCCCC4)CC3)n2)cc1	UBC13 polyUb 46.0 | Casp3 UBC13 ctr inactive | UBC13 confirm inactive
C=CCn1c(N)c(C(=O)OCCC)c2nc3ccccc3nc21	none
COc1ccc2cc1Oc1ccc(cc1)C[C@H]1c3c(cc(OC)c4c3Oc3c(ccc5c3[C@H](C2)N(C)CC5)O4)CCN1C	UBC13 polyUb 79.9 (no result: sPLA2-III inh, UBC9 SUMO inh) | Casp3 UBC13 ctr inactive | UBC13 confirm 77.5
CC(=O)c1ccc(OCCCC(=O)NNC(=O)c2ccccn2)cc1	UBC13 polyUb 76 (no result: UBC9 SUMO inh) | Casp3 UBC13 ctr inactive | UBC13 confirm 66
COc1ccccc1NC(=O)c1c(N=Cc2ccccc2O)cnn1C	UBC13 polyUb 86.7 (no result: sPLA2-III inh, GRIN3A LBD mod) | Casp3 UBC13 ctr inactive | UBC13 confirm 96.4
CC(Oc1cccc(Br)c1)C(=O)NNC(=O)c1ccccn1 (stereo not given)	UBC13 polyUb 47 (no result: sPLA2-III inh, UBC9 SUMO inh) | Casp3 UBC13 ctr inactive | UBC13 confirm 91
Cc1cc(N2CCN(C(=O)Oc3ccc(C(F)(F)F)cc3)CC2)c2ccccc2n1	none (no result: UBC9 SUMO inh, GRIN3A LBD mod, UBC13 polyUb)
CC(C)c1nnc(NC(=O)CCC(=O)NC2CCCCC2)s1	none (no result: sPLA2-III inh)
O=C1CC(N2CCOCC2)=NN1c1ccc([N+](=O)[O-])cc1	none
O=C(CSc1nc2ccccc2c(=O)[nH]1)Nc1ccccc1N1CCOCC1	none
C=CCN1C(=O)[C@@H](CC(=O)N2CCC(c3ccccc3)CC2)[C@]2(C(=O)OCC)CCCCC/C=C/12	none (no result: UBC9 SUMO inh, GRIN3A LBD mod, UBC13 polyUb)
COc1ccccc1NC(=O)COc1cccnc1[N+](=O)[O-]	UBC13 polyUb 45.8 (no result: UBC9 SUMO inh) | Casp3 UBC13 ctr inactive | UBC13 confirm inactive
COC(=O)c1cc2c(c3c4cc(C)ccc4n(S(=O)(=O)c4ccc(C)cc4)c13)C(=O)N(C)C2	none (no result: UBC9 SUMO inh, GRIN3A LBD mod, UBC13 polyUb)
C#CCOCCOCCOCCNc1nc(N2CCN(C(=O)CCCCCCCCCCNC(=O)Cn3cc(CCCCCN)nn3)CC2)nc(N2CCN(C(=O)CCCCCCCCCCNC(=O)[C@@H]([C@H](C)O)n3cc(C)nn3)CC2)n1	UBC13 polyUb 116.2 (no result: sPLA2-III inh, UBC9 SUMO inh) | Casp3 UBC13 ctr inactive | UBC13 confirm 118.5
Nc1c(C(=O)N/N=C/c2cccnc2)oc2nc(-c3ccccc3)cc(-c3ccco3)c12	none
CCCC(=O)OC12CCCN(C1)/C(=C/c1ccc(OC)cc1)C2 (stereo not given)	none (no result: UBC9 SUMO inh, GRIN3A LBD mod, UBC13 polyUb)

Bioassay records as filed in PubChem.
